# Measurements: the supplement of paper PMC8728848
# Only a selection was taken, and the strongest signals are over-represented in it overall.
# B1: LecB LY19 (Pseudomonas aeruginosa) (protein)
# chain: MATQGVFTLPANTQFGVTAFANSAGTQTVNVQVNNETVATFTGQSTNNGIIGSKVLNSGGGGKVQILVSVNGRSSDLVSAQVILANELNFALVGSEDSTDNDYNDAVVVINWPLG
# Assays:
# Assay in all cases: glycan array binding signal (z-score within array); higher = stronger binding
# Details in all cases: glycan notation: IUPAC condensed, linker removed
# [1] = target: Fuc(a1-2)Gal(b1-3)GalNAc(b1-3)Gal(a1-4)Gal(b1-4)Glc
# Summary of the method: (§1)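 Columns mapping to the same glycan were averaged after glycan names were converted to IUPAC-condensed notation. The data come from 3228 arrays in the Consortium for Functional Glycomics database, limited to those with an available protein sequence. Binding is reported as a within-array Z-score averaged across arrays of one protein sequence and across linkers.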
# [2] = target: Fuc(a1-2)Gal(b1-3)GlcNAc(b1-3)Gal(b1-4)Glc
# Summary of the method: as §1
# [3] = target: Fuc(a1-2)Gal(b1-3)GlcNAc(b1-3)GalNAc
# Summary of the method: as §1
# [4] = target: Fuc(a1-2)Gal(b1-3)[Fuc(a1-4)]GlcNAc(b1-3)[Fuc(a1-3)[Gal(b1-4)]GlcNAc(b1-6)]Gal(b1-4)Glc
# Summary of the method: as §1
# Fuc(a1-2)Gal(b1-4)Glc = target: Fuc(a1-2)Gal(b1-4)Glc
# Summary of the method: as §1
# Fuc(a1-2)Gal(b1-4)Glc6S = target: Fuc(a1-2)Gal(b1-4)Glc6S
# Summary of the method: as §1
# [5] = target: Fuc(a1-2)Gal(b1-4)GlcNAc(b1-3)Gal(b1-4)GlcNAc
# Summary of the method: as §1
# [6] = target: Fuc(a1-2)Gal(b1-4)GlcNAc(b1-3)Gal(b1-4)GlcNAc(b1-3)Gal(b1-4)GlcNAc
# Summary of the method: as §1
# [7] = target: Fuc(a1-2)Gal(b1-4)[Fuc(a1-3)]GlcNAc
# Summary of the method: as §1
# [8] = target: Fuc(a1-2)Gal(b1-4)[Fuc(a1-3)]GlcNAc(b1-2)Man(a1-3)[Fuc(a1-2)Gal(b1-4)[Fuc(a1-3)]GlcNAc(b1-2)Man(a1-6)]Man(b1-4)GlcNAc(b1-4)[Fuc(a1-6)]GlcNAc
# Summary of the method: as §1
# [9] = target: Fuc(a1-2)Gal(b1-4)[Fuc(a1-3)]GlcNAc(b1-2)[Fuc(a1-2)Gal(b1-4)[Fuc(a1-3)]GlcNAc(b1-4)]Man(a1-3)[Fuc(a1-2)Gal(b1-4)[Fuc(a1-3)]GlcNAc(b1-2)Man(a1-6)]Man(b1-4)GlcNAc(b1-4)GlcNAc
# Summary of the method: as §1
# [10] = target: Fuc(a1-2)Gal(b1-4)[Fuc(a1-3)]GlcNAc(b1-3)Gal(b1-4)[Fuc(a1-3)]GlcNAc
# Summary of the method: as §1
# [11] = target: Fuc(a1-2)Gal(b1-4)[Fuc(a1-3)]GlcNAc(b1-3)Gal(b1-4)[Fuc(a1-3)]GlcNAc(b1-3)Gal(b1-4)[Fuc(a1-3)]GlcNAc
# Summary of the method: as §1
# [12] = target: Fuc(a1-2)[Gal(a1-3)]Gal(b1-3)GlcNAc
# Summary of the method: as §1
# [13] = target: Fuc(a1-2)[Gal(a1-3)]Gal(b1-3)GlcNAc(b1-2)Man(a1-3)[Fuc(a1-2)[Gal(a1-3)]Gal(b1-3)GlcNAc(b1-2)Man(a1-6)]Man(b1-4)GlcNAc(b1-4)[Fuc(a1-6)]GlcNAc
# Summary of the method: as §1
# [14] = target: Fuc(a1-2)[Gal(a1-3)]Gal(b1-4)GlcNAc(b1-2)Man
# Summary of the method: as §1
# [15] = target: Fuc(a1-2)[GalNAc(a1-3)]Gal(b1-3)GalNAc(a1-3)[Fuc(a1-2)]Gal(b1-4)GlcNAc
# Summary of the method: as §1
# [16] = target: Fuc(a1-2)[GalNAc(a1-4)]Gal(b1-4)GlcNAc
# Summary of the method: as §1
# [17] = target: Fuc(a1-3)[Gal(b1-4)]GlcNAc
# Summary of the method: as §1
# [18] = target: Fuc(a1-3)[Gal(b1-4)]GlcNAc(b1-3)Gal(b1-4)[Fuc(a1-3)]GlcNAc(b1-3)Gal(b1-4)[Fuc(a1-3)]GlcNAc
# Summary of the method: as §1
# Gal(a1-3)Gal = target: Gal(a1-3)Gal
# Summary of the method: as §1
# Gal(b1-2)Gal = target: Gal(b1-2)Gal
# Summary of the method: as §1
# [19] = target: Gal(b1-3)GlcNAc(a1-6)Gal(b1-4)GlcNAc
# Summary of the method: as §1
# [20] = target: Gal(b1-3)GlcNAc(b1-2)Man(a1-3)[GlcNAc(b1-4)][Gal(b1-3)GlcNAc(b1-2)Man(a1-6)]Man(b1-4)GlcNAc(b1-4)GlcNAc
# Summary of the method: as §1
# [21] = target: Gal(b1-3)GlcNAc(b1-3)Gal(b1-4)GlcNAc
# Summary of the method: as §1
# [22] = target: Gal(b1-3)GlcNAc(b1-3)Gal(b1-4)[Fuc(a1-3)]GlcNAc(b1-6)[Gal(b1-3)GlcNAc(b1-3)]Gal(b1-4)Glc
# Summary of the method: as §1
binder,measurement,setting,value
B1,glycan array binding signal (z-score),[1],1.77
same,glycan array binding signal (z-score),[2],1.85
same,glycan array binding signal (z-score),[3],1.49
same,glycan array binding signal (z-score),[4],1.32
same,glycan array binding signal (z-score),Fuc(a1-2)Gal(b1-4)Glc,1.5
same,glycan array binding signal (z-score),Fuc(a1-2)Gal(b1-4)Glc6S,1.37
same,glycan array binding signal (z-score),[5],3.29
same,glycan array binding signal (z-score),[6],3.69
same,glycan array binding signal (z-score),[7],2.54
same,glycan array binding signal (z-score),[8],5.32
same,glycan array binding signal (z-score),[9],0.085
same,glycan array binding signal (z-score),[10],5.07
same,glycan array binding signal (z-score),[11],3.27
same,glycan array binding signal (z-score),[12],-0.452
same,glycan array binding signal (z-score),[13],0.089
same,glycan array binding signal (z-score),[14],9.41
same,glycan array binding signal (z-score),[15],-0.497
same,glycan array binding signal (z-score),[16],2.12
same,glycan array binding signal (z-score),[17],1.65
same,glycan array binding signal (z-score),[18],2.77
same,glycan array binding signal (z-score),Gal(a1-3)Gal,-0.538
same,glycan array binding signal (z-score),Gal(b1-2)Gal,-0.514
same,glycan array binding signal (z-score),[19],-0.55
same,glycan array binding signal (z-score),[20],-0.306
same,glycan array binding signal (z-score),[21],-0.553
same,glycan array binding signal (z-score),[22],0.2
